Assay outcomes as filed in PubChem.
PD-1 reverse act – activators reversing PD-1 mediated T-cell inhibition, primary screen, luminescence, primary human CD4 T cells, PD-L1 beads; activation, % (no concentration beside the values); 29,000 tested, under 10 active; CellTiter-Glo 96 h; call rule not given here;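 also: 0% = median vehicle wells and 100% = positive control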
U2OS ROS induce – ROS inducers in U2OS cancer cells, primary screen, cell-based, H2DCF-DA fluorescence | 2% of 46,000 active | U2OS ROS induction | ROS induction (% of piperlongumine), % at 10 µM; in the data active = ROS induction above about 79%, passing the limit was not always enough; inconclusive = no clear call, values can overlap the other calls;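 also: 0% = DMSO vehicle median and 100% = reference compound median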
NOMO-1 viab – NOMO-1 AML cell viability reduction, primary screen, STK33 inhibitor project, CellTiter-Glo luminescence. NOMO-1 AML viability, 72 h. inhibition, % (concentration not given with the values). 7.5% of 37,000 active. AID 2330, 2010; in the data active = inhibition above about 80%; inconclusive = no clear call, values can overlap the other calls
* = called active by the depositor; ? = inconclusive; . = not tested or not shown. The full list was thinned out, with hits kept by preference.

SMILES	PD-1 reverse act	U2OS ROS induce	NOMO-1 viab
Cc1sc(C)c(CNc2ccccc2)c1CNc1ccccc1	.	-11	.
CC1CCCCC1NC(=O)C1CCN(Cc2cnn(-c3ccccc3)c2-n2cccc2)CC1 (centres undefined)	.	5	.
CCC(C)C(=O)Nc1ccc(Cl)cc1 (centres undefined)	.	-12	.
O=[N+]([O-])c1ccc(S(=O)(=O)CC(CN2CCOCC2)N2CCOCC2)cc1 (centres undefined)	-10	-15	102*
O=C(Cn1nc(Cc2cccnc2)c2ccccc2c1=O)Nc1ccc(Oc2ccccc2)cc1	.	-3	.
CCc1nnc(SC(CC)C(=O)NCc2ccc(C)cc2)c2cc3sccc3n12 (centres undefined)	.	-14	.
O=C(C/C(=C1/CCc2ccccc2C1=O)c1ccccc1)c1ccccc1	-1	12	115*
C[C@H](CO)N1C[C@H](C)[C@H](CN(C)Cc2ccc(C(F)(F)F)cc2)Oc2ccc(NC(=O)Cc3cn(C)c4ccccc34)cc2C1=O	-3	13	22
COc1ccc(NC(=O)Nc2cccc3c2O[C@H](CN(C)Cc2ccc(C(F)(F)F)cc2)[C@H](C)CN([C@@H](C)CO)C3=O)cc1	0	5	47
C[C@H]1CN([C@@H](C)CO)C(=O)Cc2cc(NS(=O)(=O)c3ccc(Cl)cc3)ccc2O[C@@H]1CN(C)CC1CC1	.	23	9
CCc1ccc(OCCCn2cc(/C=C3/C(=N)N4C=CSC4=NC3=O)c3ccccc32)cc1	0	32	54
COc1ccc(CSc2nnc3c4c5c(sc4nc(SC)n23)COC(C)(C)C5)cc1	.	5	.
COc1ccc(NC(=O)N(C)C[C@H]2Oc3ccc(NS(=O)(=O)c4ccc(OC)cc4)cc3CC(=O)N([C@H](C)CO)C[C@H]2C)cc1	2	81*	13
C[C@H]1CN([C@@H](C)CO)C(=O)c2cc(NC(=O)Nc3ccc4c(c3)OCO4)ccc2O[C@H]1CN(C)Cc1ccc2c(c1)OCO2	0	23	93*
C[C@@H]1CN([C@H](C)CO)C(=O)c2cccc(NS(=O)(=O)c3ccc(Cl)cc3)c2O[C@H]1CN(C)Cc1ccc(C(=O)Nc2ccccc2N)cc1	-1	16	67
COc1ccc(OC)c(NS(=O)(=O)c2cccc3cccnc23)c1	2	1	13
C[C@H]1CN([C@@H](C)CO)C(=O)Cc2cc(NC(=O)Nc3ccc(F)cc3)ccc2O[C@@H]1CN(C)Cc1ccc(-c2ccccc2)cc1	3	22	106*
COc1ccc(CN(C)C[C@@H]2Oc3c(NC(=O)Nc4ccc(C(F)(F)F)cc4)cccc3C(=O)N([C@H](C)CO)C[C@@H]2C)cc1	-4	15	90*
CC1CCCC2OC2C(=O)c2c(O)cc(O)cc2CC(=O)O1 (centres undefined)	2	-6	15
COc1ccc(-n2c(-c3cccc(OC)c3)csc2=NCc2cccnc2)cc1	1	116*	43
CCOC(=O)/C(=C\Nc1ccc(F)c(Cl)c1)S(=O)(=O)c1ccc(Cl)cc1	1	21	39
C[C@H]1CN([C@@H](C)CO)C(=O)c2cccc(NS(=O)(=O)c3ccc(F)cc3)c2O[C@@H]1CN(C)Cc1ccc(-c2ccccc2)cc1	0	105*	20
O=C1C=CC(O)(/C=C/C(=O)OC[C@H]2O[C@@H](Oc3ccc(O)cc3)[C@H](O)[C@@H](OC(=O)/C=C/C3(O)C=CC(=O)C=C3)[C@@H]2O)C=C1	-10	127*	87*
CCCCN1C(=O)C(O)(CC(=O)c2ccccn2)c2ccccc21 (centres undefined)	-1	-11	125*
COc1ccc(S(=O)(=O)Nc2cccc3c2O[C@@H](CN(C)Cc2ccc(C(=O)Nc4ccccc4N)cc2)[C@H](C)CN([C@@H](C)CO)C3=O)cc1	1	19	55
SMILES	PD-1 reverse act	U2OS ROS induce	NOMO-1 viab
CC1Oc2c3c(c4c(-c5ccccc5)cc(=O)oc4c2C(=O)C1C)OC(C)(C)C=C3 (centres undefined)	.	114*	.
CCN1C(=O)c2ccccc2Sc2ccc(C(=O)NCC3CCCO3)cc21 (centres undefined)	.	1	.
COc1ccccc1-n1c(C23CC4CC(CC(C4)C2)C3)n[nH]c1=S	.	-12	.
O=C(NCc1ccccn1)c1cnn2c(C(F)(F)F)cc(-c3cccs3)nc12	-8	60	23
CCCCC1=NN(C(=O)C2CC2)C(O)(C(F)(F)F)C1 (centres undefined)	.	-15	.
CC(C)N(C(=O)c1ccc(-c2nnc(-c3ccccc3)o2)cc1)C(C)C	.	5	.
C=C1C(=O)O[C@H]2C1[C@H](OC(=O)/C(C)=C/CO)C/C(C)=C\CC[C@@]1(CO)OC21 (some centres undefined)	-15	42	93*
CC(=O)Nc1cc(C(=O)NCCN(C)C)ccc1Sc1ccc(Cl)cc1	.	-2	.
CC1=N/C(=C\c2sccc2C)C(=O)O1	0	94*	?
C[C@H](CO)N1C[C@H](C)[C@H](CN(C)Cc2ccc(-c3ccccc3)cc2)Oc2ccc(NC(=O)Cc3ccccc3)cc2CC1=O	0	28	68
C[C@@H]1CCCCO[C@H](CN(C)Cc2ccccc2)[C@@H](C)CN([C@H](C)CO)C(=O)c2cc(NC(=O)Nc3ccc(C(F)(F)F)cc3)ccc2O1	.	10	104*
COc1ccc(CNCc2ccc(C)cc2)cc1	.	1	.
C[C@H]1CN([C@@H](C)CO)C(=O)c2cc(NC(=O)Nc3ccc(C(F)(F)F)cc3)ccc2O[C@H]1CN(C)C(=O)Nc1ccc2c(c1)OCO2	-1	31	42
O=C(Cc1ccccc1)Nc1ccccc1C(F)(F)F	.	-16	.
COc1ccc(C(NC(C)=O)c2c(O)ccc3ccccc23)cc1OC (centres undefined)	1	-18	-20
C[C@@H]1CN([C@H](C)CO)C(=O)c2cc(NC(=O)Cc3ccccc3)ccc2O[C@H]1CN(C)Cc1ccc2c(c1)OCO2	1	6	6
C[C@H]1CN([C@@H](C)CO)C(=O)c2cc(NC(=O)Cc3cn(C)c4ccccc34)ccc2O[C@H]1CN(C)Cc1ccncc1	-1	5	73
Cc1ccc(-n2nc3c(c2NC(=O)COc2ccc(Cl)cc2)CSC3)c(C)c1	.	-8	.
Cc1oc2c(c1C(=O)NC1CCCC1)C(=O)c1ccccc1C2=O	-4	102*	140*
C[C@H]1CN([C@@H](C)CO)C(=O)c2cc(NS(=O)(=O)c3ccc(F)cc3)ccc2O[C@H]1CN(C)Cc1ccc(C(=O)Nc2ccccc2N)cc1	0	-9	?
CCN1CCCC1CNC(=O)c1ccc2c(=O)n3c(nc2c1)CCCCC3 (centres undefined)	.	48	.
C[C@@H]1CN([C@@H](C)CO)C(=O)c2cc(NS(=O)(=O)c3ccc(F)cc3)ccc2O[C@@H]1CN(C)Cc1ccc(-c2ccccc2)cc1	-3	29	111*
